Results as given in PubChem BioAssay.
Values joined by “and” are separate entries in the source; they are usually repeats but may differ in a detail not shown here. Identical values can stand only once.

These compounds were tested against Torsin-1A-interacting protein 1 (Homo sapiens) (UniProt Q5JTV8) (assay: LAP1 binders from COS7 cell lysate, primary screen, small-molecule microarray, 635/667 nm fluorescence (AID 1116)). Conditions: COS7-hLAP1 lysate binding, 635 nm fluorescence, higher = more signal.
Sequence of Torsin-1A-interacting protein 1 (Homo sapiens) (Q5JTV8 whole entry, looked up): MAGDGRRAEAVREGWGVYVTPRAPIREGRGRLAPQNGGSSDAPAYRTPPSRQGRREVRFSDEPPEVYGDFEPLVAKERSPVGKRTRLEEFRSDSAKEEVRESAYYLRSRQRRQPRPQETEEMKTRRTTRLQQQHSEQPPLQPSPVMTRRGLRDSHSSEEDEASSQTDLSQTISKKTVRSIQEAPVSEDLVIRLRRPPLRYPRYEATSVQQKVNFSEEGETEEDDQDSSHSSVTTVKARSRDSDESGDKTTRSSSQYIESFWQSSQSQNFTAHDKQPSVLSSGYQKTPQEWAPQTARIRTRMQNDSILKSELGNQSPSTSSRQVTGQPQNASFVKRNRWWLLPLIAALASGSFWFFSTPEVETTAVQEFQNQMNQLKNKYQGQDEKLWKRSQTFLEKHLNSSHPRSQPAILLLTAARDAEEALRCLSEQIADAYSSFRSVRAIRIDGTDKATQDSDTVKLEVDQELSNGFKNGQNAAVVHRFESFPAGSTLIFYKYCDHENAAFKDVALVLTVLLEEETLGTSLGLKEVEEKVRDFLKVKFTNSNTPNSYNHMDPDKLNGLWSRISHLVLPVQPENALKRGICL

SMILES	composite z-score
C=CCN(C(=O)C(c1cccs1)N(CCOCCO)C(=O)/C=C\C(=O)O)C(C)(C)C (stereo unspecified)	0.17 and -0.417
COC(=O)C1=C(C)N(Cc2ccccc2)[C@]23O[C@](C(=O)OC)(C(=O)N2[C@@H]1c1ccccc1)[C@@H](C(=O)OC)[C@H]3C(=O)OC	0.118 and 0.409
C=C[C@H](C)[C@@H](O)c1ccc(OCCO)cc1	-0.998 and 0.225
C=CCN(CCCC)C(=O)C1N(c2c(Cl)cccc2CO)C(=O)C2C(C(=O)O)C3C=CC21O3 (stereo unspecified)	-0.529 and -0.927
CCCNC(=O)OC[C@H]1O[C@H](CCON=C(C)CCN2CCc3nc(-c4ccccc4)c(-c4ccccc4)cc3C2)C=C[C@@H]1Oc1ccc(OC)cc1	0.32
COC(=O)c1c2oc(c1C(=O)OC)C(=O)N[C@@H](Cc1ccccc1)Cn1cc(nn1)C1(CCCCC1)NC(=O)N[C@H](CO)CC2	2.36 and 0.399
C=CCN(Cc1ccccc1)C(=O)C(c1cccs1)N(C(=O)/C=C\C(=O)O)c1ccc(CCO)cc1 (stereo unspecified)	-0.648 and -0.326

These compounds were tested against Alpha-bungarotoxin (Bungarus multicinctus) (UniProt P60615) (assay: alpha-bungarotoxin binders on microarray, profiling panel, artefact control for SMM control protein annotation, biochemical, small-molecule microarray, Alexa647 label, 635/667 nm fluorescence (AID 1117)). Conditions: alpha-BTX-A647 binding fluorescence, higher = more signal.
Sequence of Alpha-bungarotoxin (Bungarus multicinctus) (P60615 whole entry, looked up): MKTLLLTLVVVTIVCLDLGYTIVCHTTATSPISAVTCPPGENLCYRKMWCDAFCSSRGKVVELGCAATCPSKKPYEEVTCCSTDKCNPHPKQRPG

SMILES	composite z-score
C[N+](C)(C)CCCCNC(=O)[C@H]1C[C@H]2C(=O)N[C@@H](CCCC[N+](C)(C)C)C(=O)N2[C@H]1c1ccc(O)cc1	0.0509 and -0.801
CO[C@@H]1COC(=O)[C@H](Cc2ccccc2)NC(=O)CC=C[C@@H](C)[C@H](OC)COC(=O)[C@@H](C)NC(=O)CC=C[C@H]1C	-0.527 and -0.862
CCOC(=O)c1ccc(NC(=O)O[C@H]2[C@H](OC(=O)Nc3ccccc3)[C@H](OC(=O)Nc3ccccc3)[C@@H](OC)O[C@@H]2CO)cc1	1.86 and 2.87
CC(C)OC(=O)C=C1C[C@@H](c2ccccc2)O[C@@H](c2ccccc2)O1	1.03 and 1.75
C=CCN(C(=O)C1N(CCOCCO)C(=O)C2C(C(=O)O)C3C=CC21O3)c1ccc(OC)cc1 (stereo unspecified)	-1.18 and -2.65
CCCC[C@@H]1CN2[C@H](c3ccc(Br)cc3)[C@@H](C)CC[C@H]2C(=O)O1	0.412 and 0.575
COC(=O)[C@@]1(Cc2ccc(OC)cc2)[C@H]2c3cc(C(=O)N(C)C)n(Cc4ccc(O)c(OC)c4)c3C[C@H]2CN1C(=O)c1ccccc1	0.526 and 0.245
CCOC(=O)NN=C1C[C@@H](O)[C@@H](O)[C@@H]2[C@@H]3C(=O)N(Cc4ccc5c(c4)OCO5)C(=O)[C@@H]3CC[C@@H]12	0.619
C=CCN(CCCC)C(=O)C(c1cccs1)N(CCOCCO)C(=O)/C=C\C(=O)O (stereo unspecified)	-2.1 and 0.069
C=CCN(CCCCC)C(=O)C(c1cccs1)N(C(=O)/C=C\C(=O)O)c1c(Cl)cccc1CO (stereo unspecified)	-2.56 and -0.725
CC(CO)N1C(=O)[C@@H]2C3C(=O)OCCC=C[C@H]3OC23C=CCN(c2ccc4ccccc4c2)C(=O)[C@@H]13 (stereo partly specified)	-0.69 and -0.343
C=C[C@@H](C)[C@@H](O)c1ccc(O)c2ccccc12	-1.29 and 1.65
C=CCN(C(=O)C1N(CCCCCCO)C(=O)C2C(C(=O)O)C3C=CC21O3)c1ccc(OC)cc1 (stereo unspecified)	-2.05 and -1.37
CC[C@@H]1C(Sc2ccccc2)C(C(=O)O)[C@H](c2ccc(C)cc2)N1S(=O)(=O)c1ccc(C)cc1 (stereo partly specified)	0.836 and 1.14
CC(C)=NO[C@@H](C)c1cc(-c2c(C)cc(C)cc2C)no1	0.282
C[N+](C)(C)CCCCCCNC(=O)[C@H]1C[C@H]2C(=O)N[C@@H](CCCC[N+](C)(C)C)C(=O)N2[C@H]1c1ccc(O)cc1	1.02 and -1.54
C=CCN(C(=O)C(c1cccs1)N(C(=O)/C=C\C(=O)O)c1ccc(CCO)cc1)C(C)(C)C (stereo unspecified)	-0.263 and -1.06
C=C[C@@H](OC)[C@H](O)c1ccc(OC)c(O)c1	-0.397 and 0.989
C#CCCCON=C1C[C@@H](O)[C@@H](O)[C@@H]2[C@@H]3C(=O)N(C4CCCCC4)C(=O)[C@@H]3CC[C@H]12	2.51
CC(C)N1CC=CC23O[C@@H]4C=CCCOC(=O)C4[C@H]2C(=O)N(C(C)CO)[C@@H]3C1=O (stereo partly specified)	-0.712 and -1.74

SMILES	composite z-score
CCOC(=O)[C@@H]1CC=C2CC1C(=O)N1CCC[C@@H]1[C@H]2O[Si](C)(C)C(C)(C)C (stereo partly specified)	-0.922 and -1.49
C=CCN(CCCC)C(=O)C(c1cccs1)N(C(=O)/C=C\C(=O)O)c1ccc(CCO)cc1 (stereo unspecified)	0.749 and -2.47
COC(=O)[C@H](C)NC(=O)CCC1CC(OC(=O)NCCc2ccc(F)cc2)CC2(CCCC(COC(=O)NCCCN3CCCC3=O)O2)O1 (stereo partly specified)	1.14
C[C@@H]1CC[C@@H](C(=O)O)N[C@H]1c1ccc(-c2ccco2)cc1	0.0848
CCOC(=O)C[C@H]1[C@H](OC(=O)c2ccccc2-c2ccccc2)[C@@H](NC(=O)c2ccccc2)c2cc(OCCCO)ccc2N1C(=O)c1ccc2ccccc2n1	0.328 and 0.833
COC(=O)C1=C(C)N(Cc2ccccc2)C2=C3C(=O)N(C)C(=O)[C@@H]3[C@@](O)(C(=O)OC)C(=O)N2[C@@H]1c1ccccc1	0.871 and 0.167
CC(C)CON=C1C[C@@H](O)[C@@H](O)[C@@H]2[C@@H]3C(=O)N(c4cccc(Oc5ccccc5)c4)C(=O)[C@@H]3CC[C@H]12	0.162
C=C[C@@H](OC)[C@H](O)c1ccc(OCCO)cc1	-0.7 and -0.37
CC(CO)N1C(=O)[C@@H]2C3C(=O)OCCC=C[C@H]3OC23C=CCN(c2ccc(Cl)cc2)C(=O)[C@@H]13 (stereo partly specified)	0.0882 and -0.198
C=CCN(CCCCC)C(=O)C1N(CCOCCO)C(=O)C2C(C(=O)O)C3C=CC21O3 (stereo unspecified)	-1.16 and -3.11
C=CCN(C(=O)C1N(CCCCCCO)C(=O)C2C(C(=O)O)C3C=CC21O3)C(C)(C)C (stereo unspecified)	-1.42 and -1.95
COC(=O)C1=C(C)N(Cc2ccccc2)C2=C(C(C)=O)C[C@@](O)(C(=O)OC)C(=O)N2[C@@H]1c1ccccc1	-0.634 and 0.42
C=CCN(C(=O)C(c1cccs1)N(CCOCCO)C(=O)/C=C\C(=O)O)C(C)(C)C (stereo unspecified)	-2.22 and -0.34
COC(=O)C1=C(C)N(Cc2ccccc2)[C@]23O[C@](C(=O)OC)(C(=O)N2[C@@H]1c1ccccc1)[C@@H](C(=O)OC)[C@H]3C(=O)OC	-1 and -0.239
C=C[C@H](C)[C@@H](O)c1ccc(OCCO)cc1	-1.12 and -0.0745
C=CCN(CCCC)C(=O)C1N(c2c(Cl)cccc2CO)C(=O)C2C(C(=O)O)C3C=CC21O3 (stereo unspecified)	-0.406 and -1.31
CCCNC(=O)OC[C@H]1O[C@H](CCON=C(C)CCN2CCc3nc(-c4ccccc4)c(-c4ccccc4)cc3C2)C=C[C@@H]1Oc1ccc(OC)cc1	0.316
COC(=O)c1c2oc(c1C(=O)OC)C(=O)N[C@@H](Cc1ccccc1)Cn1cc(nn1)C1(CCCCC1)NC(=O)N[C@H](CO)CC2	1.53 and 0.281
C=CCN(Cc1ccccc1)C(=O)C(c1cccs1)N(C(=O)/C=C\C(=O)O)c1ccc(CCO)cc1 (stereo unspecified)	-1.7 and -1.25
